The list is not random: actives were taken first. Their share in the collection is about 16%.
TDP1 inh = qHTS Assay for Inhibitors of Tyrosyl-DNA Phosphodiesterase (TDP1); Tyrosyl-DNA phosphodiesterase 1 (Homo sapiens), Q9NUW8; recombinant TDP1, AlphaScreen DNA substrate cleavage; Potency, µM (top dose mostly 130 µM), without a hit: at the highest dose activity change, negative = inhibition, most hits filed as inhibitors; hit rate 0.28% among 350,000; AID 485290, 2010; also: potency is read from the fitted curve at half-maximal effect; % is scaled to controls: 0 for no effect and ±100 for the full control effect; nearly all actives have a fitted effect of over 40% in size
Target sequence (Q9NUW8 whole entry, looked up): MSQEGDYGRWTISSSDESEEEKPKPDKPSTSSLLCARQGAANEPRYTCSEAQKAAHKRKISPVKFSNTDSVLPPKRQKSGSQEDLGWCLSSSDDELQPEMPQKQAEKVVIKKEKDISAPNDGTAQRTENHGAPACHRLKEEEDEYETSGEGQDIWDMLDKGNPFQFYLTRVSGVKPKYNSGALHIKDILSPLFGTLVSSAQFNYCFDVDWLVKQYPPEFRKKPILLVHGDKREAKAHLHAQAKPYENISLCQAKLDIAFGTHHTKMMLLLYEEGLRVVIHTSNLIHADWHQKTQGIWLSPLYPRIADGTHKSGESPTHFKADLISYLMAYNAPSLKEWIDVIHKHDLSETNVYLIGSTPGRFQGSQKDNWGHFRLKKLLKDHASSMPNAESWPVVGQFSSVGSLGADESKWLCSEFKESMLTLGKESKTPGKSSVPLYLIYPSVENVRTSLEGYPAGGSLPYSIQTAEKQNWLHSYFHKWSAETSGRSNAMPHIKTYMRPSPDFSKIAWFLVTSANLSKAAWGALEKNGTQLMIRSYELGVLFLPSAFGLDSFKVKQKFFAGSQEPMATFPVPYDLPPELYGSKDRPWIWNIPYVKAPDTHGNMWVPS
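Here, a 5' biotin and 3' phosphotyrosine-FITC DNA oligonucleotide reports Tdp1 activity: intact substrate bridges AlphaScreen beads, while cleavage leaves a 3' phosphate and drops signal. All incubations at room temperature.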
uPA surface inh = qHTS for Inhibitors of Cell Surface uPA Generation. hit rate 0.31% among 330,000. Potency, µM (doses to about 38.3 µM), for the others: at the top dose activity change, negative = inhibition, hits mostly inhibitors. AID 540303, 2011. cell surface uPA generation assay, qHTS; active = well fitted inhibition curve with a large enough effect; inconclusive = small, poorly fitted or top-dose-only effect; inactive = no such curve, though single readings can be large or run the other way; tested in mouse RAW 264.7 cells; also: potency is read from the fitted curve at half-maximal effect; % is scaled to controls: 0 for no effect and ±100 for the full control effect; nearly all actives have a fitted effect of over 55% in size
TDP1 cell CPT = qHTS for Inhibitors of human tyrosyl-DNA phosphodiesterase 1 (TDP1): qHTS in cells in presence of CPT. chicken DT40 Tdp1-/-;hTDP1 cells + 20 nM CPT, ATP luminescence, 48 h. hit rate 12% among 420,000. Potency, µM (highest dose often 46.2 µM), inactives show top-dose activity change, negative = growth inhibition, usual class: inhibitors; also: potency is read from the fitted curve at half-maximal effect; % is scaled to controls: 0 for no effect and ±100 for the full control effect; nearly all actives have a fitted effect of over 55% in size
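Chicken DT40 Tdp1-/- cells complemented with human TDP1, 400 cells/well, exposed to compounds plus 20 nM camptothecin for at least 48 h at 37 C; viability read as ATP content by CellTiter-Glo luminescence.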
miR-21 act = qHTS Assay for Modulators of miRNAs and/orActivators of miR-21; HeLa miR-21 FLuc reporter, luciferase, 48 h; Potency, µM (highest dose often 38.3 µM), for inactives: at the highest dose activity change, positive = activation, most hits filed as activators; 340,000 tested, under 10 active; AID 2288, 2010;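 also: % of control where 0% means no effect; miR-21 action dims this reporter so a rising signal means less miR-21 action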
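HeLa cells stably expressing CMV-driven firefly luciferase with a downstream miR-21 binding sequence, endogenously expressing miR-21, were treated with titrations (up to about 40uM final) for 48 hours at 37 degree Celsius. Luciferase luminescence was read after lysis.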
TDP1 cell noCPT = qHTS for Inhibitors of human tyrosyl-DNA phosphodiesterase 1 (TDP1): qHTS in cells in absence of CPT. DT40 Tdp1-/- hTDP1 cells, no CPT, ATP luminescence, 48 h. Potency, µM (top dose mostly 46.2 µM), inactives show at the top dose activity change, negative = growth inhibition, actives largely listed as inhibitors. hit rate 15% among 420,000. AID 686978, 2013; also: potency is read from the fitted curve at half-maximal effect; % is scaled to controls: 0 for no effect and ±100 for the full control effect; nearly all actives have a fitted effect of over 55% in size
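Readout: luminescence from CellTiter-Glo after 30 min in the dark at RT. Cells: DT40 Tdp1-/- with stable hTDP1, 400/well. Exposure: compounds alone, ≥48 hr, 37 °C.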
* hit, by the source's call; u = inconclusive; x = no result given; [ ] = dose if it differs, or a comment. Unless noted, calls follow the shape of the dose curve; as a rule, active = well fitted curve in the direction sought with a large enough effect; inconclusive = small, poorly fitted or top-dose-only effect, or another doubt; inactive = no such curve, though single readings can be large; an effect the other way counts as inactive or inconclusive.

SMILES	TDP1 inh	uPA surface inh	TDP1 cell CPT	miR-21 act	TDP1 cell noCPT
Cn1c(OCc2cccnc2)nc2c1c(=O)n(Cc1ccc(F)cc1)c(=O)n2C	1%	-5%	21µM*	2%	12µM*
Cc1ccc(-c2nc3ccccc3o2)cc1NC(=O)C(C)Oc1ccccc1 (centres undefined)	x	x	1%	x	-14%
O=S(=O)(NCc1ccc(Cl)cc1)c1ccc2[nH]c3c(c2c1)CCCC3	11%	x	u	u	5.8µM*
CCCn1c(N)c(N(CCOC)C(=O)c2cccc(S(=O)(=O)N3CCCc4ccccc43)c2)c(=O)[nH]c1=O	5%	11%	u	x	u
Cc1nnsc1NC(=O)OCc1ccc(C(C)(C)C)cc1	5%	-6%	15µM*	18%	8.2µM*
O=C(NNC(=S)Nc1ccc(F)cc1)C1CC1c1ccc(Cl)cc1 (centres undefined)	0%	2%	u	-2%	u
Cc1cccc(OCC(=O)Nc2nnc(S(=O)(=O)N3CCc4ccccc43)s2)c1	-5%	x	u	1%	u
CC1CCC2C(=O)N3C(CCC(C)C3c3ccc(-c4ccco4)cc3)C(=O)N2C1c1ccc(-c2ccco2)cc1 (centres undefined)	3.5µM*	x	x	x	x
COc1cccc(CNC(=O)CCCc2cn(C)c3ccccc23)c1	x	4%	0%	-4%	5%
COc1ccc(NC(=O)Nc2ccccc2OCc2cc(=O)n3ccccc3n2)c(OC)c1	5%	x	u	0%	u
Cn1c(COc2ccccc2O)[n+](C)c2ccccc21	x	5%	8%	0%	-8%
NS(=O)(=O)c1cccc(NC(=O)Nc2ccc(Cl)cc2)c1	x	1%	-27%	-31%	-21%
Nc1ccc(-c2nc3ccc([N+](=O)[O-])cc3[nH]2)cc1	0%	-3%	u	-29%	u
CCOC(=O)N1CCN(C(=O)c2oc3ccc(S(=O)(=O)N4CC(C)CC(C)C4)cc3c2C)CC1 (centres undefined)	6%	-3%	u	-26%	u
Cc1cc(C)cc(NC(=S)/C(=C(\[O-])c2ccc(Cl)s2)[n+]2cccc(C)c2)c1	1%	3%	18µM*	-4%	21µM*
CCc1ccc(-c2cc(C)no2)cc1S(=O)(=O)Nc1cc(C)ccn1	2%	3%	-24%	-2%	7%
Cc1cc(C)c(C)c(S(=O)(=O)N2CCC(C(=O)NNC(=O)c3ccccc3O)CC2)c1C	0%	-5%	u	x	16µM*
CCn1c(CNC(=O)COc2ccc(C(C)C)cc2)nnc1SCC(=O)Nc1ccccc1F	2%	-6%	-12%	5%	-25%
Cc1ccccc1CCNC(=O)Cn1ccc2cc(S(=O)(=O)N3CCCC3)ccc21	2%	4%	18µM*	3%	u
O=C(CSc1nnnn1C1CCCCC1)Nc1nc2c(s1)CCCC2	11%	3%	15µM*	-12%	21µM*
CC(CNC(=O)Cn1ccc2cc(S(=O)(=O)N3CCCCCC3)ccc21)c1ccccc1 (centres undefined)	3%	x	16µM*	28%	u
Clc1cccc(-n2ncc3c(N4CCCCCC4)ncnc32)c1	-10%	x	-22%	-32%	-14%
CN(C)CC/C=C1\c2ccc(F)cc2Sc2cc(F)c(Cl)cc21	x	-18%	u	x	u
Cc1cccc(C)c1NC(=O)c1sccc1SCC#N	3%	x	11µM*	-7%	u
C=CC(C)(C)c1c2c(c(O)c3c(=O)c4ccc(O)c(O)c4oc13)C=CC(C)(C)O2	14%	x	3%[9.04 µM]	x	-23%[9.04 µM]
SMILES	TDP1 inh	uPA surface inh	TDP1 cell CPT	miR-21 act	TDP1 cell noCPT
Cc1ccc(C(=O)c2cn(Cc3cccc(C)c3)c3nc(C)ccc3c2=O)cc1	2%	x	u	-1%	21µM*
C=CCOc1nc2c(c(=O)n(Cc3ccc(Cl)cc3)c(=O)n2C)n1C	2%	-16%	u	0%	12µM*
CCOC(=O)c1c(NC(=O)C2CCCCC2)sc2c1CCN(CC)C2	x	-7%	u	8%	u
Cc1ccc(NC(=O)C2CCN(S(=O)(=O)c3ccc4c(c3)NC(=O)C(C)S4)CC2)cc1Cl (centres undefined)	2%	u	1.3µM*	u	1.2µM*
CSc1nc(=NC(C)=O)ss1	5%	-3%	u	-41%	35µM*
CC1(c2ccc(NC(=O)c3ccccc3F)cc2)CC1(Cl)Cl (centres undefined)	x	-29%	u	-50%	u
Cc1cc(C(=O)NC(C)C2CCCO2)c(C)o1 (centres undefined)	3%	28%	-1%	-2%	-2%
COC(=O)C[C@H]1c2cc(C(F)(F)F)ccc2S(=O)(=O)N1c1ccc(N(C)C)cc1	x	-14%	13µM*	x	10µM*
CCOC(=O)[C@]12CCC=C1N(Cc1ccccc1)C(=O)[C@H](CC(=O)NCCC(C)C)C2	x	x	21µM*	x	u
CC(C)C1CC(=O)NC(SCC(=O)Nc2ccc(Br)cc2)=C1C#N (centres undefined)	7%	-10%	u	0%	u
Cc1ccccc1NC(=O)Nc1nc(C(N)Cc2ccccc2)cs1 (centres undefined)	x	x	23µM*	x	23µM*
COc1ccc(-c2cncc3nccn23)cc1OC	x	x	6%	x	0%
CC1=C(C(=O)OCc2ccccc2)C(c2ccccc2[N+](=O)[O-])NC(=O)N1C (centres undefined)	5%	9%	u	4%	23µM*
COc1ccccc1N(Cc1ccccc1)S(=O)(=O)c1cccc(C(=O)N2CCCCC2)c1	-1%	-10%	u	x	18µM*
C=CCNC1=C(Cl)C(=O)N(Cc2ccccc2)C1=O	-5%	0%	2%	1%	-16%
CC(C)(C)C(=O)COC(=O)c1ccc2c(c1)C(=O)N(Cc1ccco1)C2=O	11%	1%	-13%	7%	-19%
CCN(CC)S(=O)(=O)c1cc(NC(=O)CSc2nccn2C)ccc1C	0%	-2%	7%	-30%	-11%
COc1ccc(CNC(=O)C[C@H]2C[C@H](C(=O)N(C(C)C)C(C)C)[C@@]3(C)c4[nH]c5ccc(Cl)cc5c4CCN3C2=O)cc1OC	3%[56.1 µM]	u	18µM*	x	18µM*
Cc1ncc2c(c1CNS(=O)(=O)c1cccs1)CCN(C(=O)/C=C/c1cc(F)cc(F)c1)C2	x	x	-6%[9.04 µM]	x	23µM*
CCOc1ccc(C(=O)Nc2sc3c(c2C(=O)OC)CC(C)(C)NC3(C)C)cc1	x	11%	u	-1%	16µM*
FC(F)C(F)(F)Oc1cccc(Nc2nccn3c(-c4ccc5ccccc5c4)cnc23)c1	x	x	u	x	23µM*

Screens as filed in PubChem.
